# Most compounds without a hit are left out; they make up all but 2.2% or so of the library.
# PTPN22 inh 2: LYP (human) phosphatase inhibition | inhibition, % at 2 µM | AID 640 | recombinant LYP catalytic domain, DiFMUP fluorescence | hit rate 0.21% among 96,000;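 active = inhibition at 2 µM at or above a set limit, the screen mean plus 3 SD, cut at about 24% in these data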;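 also: 0% = DMSO with enzyme and 100% = enzyme fully blocked by orthovanadate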
# LYP act: activators of human LYP (PTPN22) phosphatase; Q9Y2R2; recombinant LYP, DiFMUP fluorescence; 0 = plate median, 100 = signal doubled; activation, % at 2 µM; hit rate 0.11% among 96,000; AID 697;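 active = activation at 2 µM above a set limit, the mean plus 5 SD, cut at about 37% in these data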
# MRP1 act: activators of MRP-1. H69AR cells + doxorubicin, viability rescue, CellTiter-Glo. viability increase, % at 10 µM. hit rate 0.61% among 140,000. AID 799;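 active = viability gain under doxorubicin at or above a set limit, the compound median plus 3 SD, cut at about 4.7% in these data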;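 also: MRP-1 overexpressing cells given doxorubicin 25 µM after compound pretreatment; 18-22 h compound pretreatment then 72 h with doxorubicin before readout; 0% = doxorubicin-only wells and 100% = vehicle-treated cells without doxorubicin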
# FAK blocker: FAK (human) kinase inhibition. hit rate 0.84% among 97,000. AID 727. inhibition, %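 (tested at 7 µM)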. biochemical FAK kinase activity assay. Q05397; in the data active = inhibition above about 19%;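 also: 0% = DMSO and 100% = reference compound high control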
# MRP reversal: reverses drug resistance mediated by MRP; H69AR cells + 2 uM doxorubicin, CellTiter-Glo, 72 h; differential viability (reversal), % at 10 µM; AID 602; hit rate 0.04% among 85,000;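 active = viability drop by adding the cancer drug above about 55%, with treated viability meeting a 40% cutoff, limit read from the data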;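 also: viability without doxorubicin minus viability with 2 µM doxorubicin for each compound; larger differential means the compound sensitizes cells more to doxorubicin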
# PLAP activator: human PLAP activation | activation fold at 20 µM | purified PLAP enzyme, luminescent substrate read-out; hits give high values | hit rate 1.2% among 96,000 | P05187; in the data active = activation fold above about 2
# Target sequence (P05187 whole entry, looked up): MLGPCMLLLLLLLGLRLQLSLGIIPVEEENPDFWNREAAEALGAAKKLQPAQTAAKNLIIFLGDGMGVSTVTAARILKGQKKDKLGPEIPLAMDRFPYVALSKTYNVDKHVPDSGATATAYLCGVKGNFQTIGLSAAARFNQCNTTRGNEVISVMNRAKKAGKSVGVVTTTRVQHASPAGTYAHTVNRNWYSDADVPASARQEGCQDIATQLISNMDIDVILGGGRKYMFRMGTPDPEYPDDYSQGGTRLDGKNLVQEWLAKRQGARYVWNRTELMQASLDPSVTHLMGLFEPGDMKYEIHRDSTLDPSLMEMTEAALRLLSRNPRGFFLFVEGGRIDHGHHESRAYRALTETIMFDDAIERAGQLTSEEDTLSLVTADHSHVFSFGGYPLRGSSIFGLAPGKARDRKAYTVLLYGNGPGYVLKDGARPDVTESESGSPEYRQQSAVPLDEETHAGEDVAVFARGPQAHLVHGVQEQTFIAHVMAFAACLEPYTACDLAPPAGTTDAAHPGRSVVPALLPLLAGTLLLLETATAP
# Active calls of the source: *; . = not tested or not shown.
SMILES,PTPN22 inh 2,LYP act,MRP1 act,FAK blocker,MRP reversal,PLAP activator
COc1ccc(N(CC(=O)Nc2cccc(C)c2)S(=O)(=O)c2c(C)n[nH]c2C)cc1,4,-6,-2,-2,6,1.9
COc1cccc(C(=O)Nc2cccc(-c3nnc(-c4ccco4)o3)c2)c1,18,-16,1,-3,6,0.7
CCOc1ccccc1-c1nc(-c2ccc(NC(=O)c3ccc(Br)o3)cc2)no1,-1,0,0,-1,-11,0.9
CC1=C(C(=O)Nc2ccccc2)C(c2ccc(C)o2)N2C(=O)CSC2=N1 (stereo not given),-11,9,11*,1,-3,1.5
CN1C(=O)C2(OCC(COc3ccc(Cl)cc3)O2)c2ccccc21 (stereo not given),-4,5,1,2,3,0.9
Cc1nc(S/C(=C/c2ccc(-c3cccc(Cl)c3)o2)C(=O)O)n[nH]1,24*,-21,-4,3,.,1.2
COc1cccc(Cn2nnc(C(=O)NCc3ccc(F)cc3)c2N)c1,13,-16,4.8*,-6,7,0.8
Cc1ccc(C(=O)NC(C)c2ccc(F)cc2)cc1 (stereo not given),.,.,6.3*,.,.,.
CCCC(=O)NCCc1nc2cc([N+](=O)[O-])ccc2n1C,.,.,-1,.,.,.
O=C(CC(=O)N/N=C/c1ccccc1O)NCc1cccnc1,.,.,5.5*,.,.,.
Cc1nnc(NC(=O)CN2C(=O)c3ccccc3S2(=O)=O)s1,3,-1,-1,-1,-8,2.1*
CCOC(=O)CSc1nc2c(sc(=S)n2Cc2ccco2)c(=O)n1-c1ccccc1,5,-7,0,11,0,1.2
O=C(COc1ccc(Cl)cc1Cl)Nc1nc2n(n1)C(c1ccccc1)CC(=O)N2 (stereo not given),6,-6,1,4,8,1.6
CC(C)c1ccc(C2NC(=S)NC3=C2C(=O)CC(C)(C)C3)cc1 (stereo not given),.,.,4,.,.,.
CCC(=O)N1CCN=C1SCc1ccc(Cl)cc1,2,-5,3,-3,0,0.7
O=C1OC(Nc2ccccn2)c2ccccc21 (stereo not given),-2,2,32*,-1,-17,1
O=S(=O)(/N=C(/c1ccccc1)N1CCCCC1)c1ccccc1,.,.,-1,.,.,.
N#Cc1c(-c2ccccc2)nc(SCC(=O)Nc2ccccc2F)[nH]c1=O,.,.,9.8*,.,.,.
Cc1cnn(-c2cc(Oc3ccccc3)ncn2)c1,-10,9,4.8*,3,4,1
O=C(CNC(=O)c1ccccc1)OCc1cc(=O)n2cc(Br)ccc2n1,.,.,-2,.,.,.
Clc1cccc(/C=N\Nc2nccs2)c1,-3,3,-3,3,.,2.1*
CCOc1ccc(NC(=O)NCCCn2c(C)nc3cc(C)c(C)cc32)cc1,-2,1,2,1,21,2.2*
Cc1cccc2cc(CN(Cc3ccco3)S(=O)(=O)c3ccc4c(c3)OCCO4)c(=O)[nH]c12,0,-1,11*,2,5,1.1
O=S(=O)(Nc1nc(-c2sccc2Cl)cs1)c1cc(Cl)ccc1Cl,26*,-24,-1,9,.,1.3
COC(=O)Cc1[nH]nc2c1C(c1cccc(OC)c1OC)C(C#N)=C(N)O2 (stereo not given),.,.,0,.,7,2*
SMILES,PTPN22 inh 2,LYP act,MRP1 act,FAK blocker,MRP reversal,PLAP activator
CCC1=Nc2cc(C(=O)NCCCOC)ccc2Sc2ccccc21,1,-1,-4,-1,-26,2*
COc1cc(C(=O)Oc2ccccc2/C=N/NC(=O)c2ccc(Cl)cc2Cl)cc(OC)c1OC,-1,-2,-1,-1,.,2.3*
CN(CC(=O)Nc1ccc(Cl)cc1)CC(=O)Nc1cc(Cl)ccc1C#N,.,.,-3,.,-11,2.5*
CN1CCN(NC(=O)c2ccc(Br)c(S(=O)(=O)N3CCOCC3)c2)CC1,.,.,0,.,.,.
CCOC(=O)c1ccc(-c2cc(C)no2)[nH]1,.,.,1,.,.,.
Oc1ccc(CN2CCc3ccccc3C2)c2cccnc12,11,-11,-6,0,-48,2.1*
CCOC(=O)CSc1nnc(NC(=O)c2cccc([N+](=O)[O-])c2C)s1,.,.,0,.,.,.
C#CCOCCOCCOCCNc1nc(N2CCN(C(=O)Cn3cc(CCCN=C(N)N)nn3)CC2)nc(N2CCN(C(=O)[C@H]([C@@H](C)CC)n3cc(CCCN=C(N)N)nn3)CC2)n1,.,.,-3,.,.,.
COc1ccc(N(CC(=O)Nc2ccc(C)c(C)c2)S(=O)(=O)c2c(C)n[nH]c2C)cc1,0,-2,-2,-2,7,2.1*
COCC(C)n1c(C)cc(C(=O)COC(=O)CN=C2NS(=O)(=O)c3ccccc32)c1C (stereo not given),.,.,-1,.,.,.

# Screens as filed in PubChem.
